Screening data: PubChem BioAssay, several laboratories
PP1 inh: blocks human PP1-alpha phosphatase, a PP5 counter-screen | purified PP1alpha, OMFP fluorescence | 0.9% of 320,000 active | AID 2235 | P62136 | inhibition, % at 6.7 µM;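 active means inhibition above the mean inhibition of all tested compounds plus 3 SD, computed separately for each screening campaign, cut at about 15% in these data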
NadD inh: blocks S. aureus nicotinate mononucleotide adenylyltransferase | purified NadD enzyme, colorimetric absorbance read-out | inhibition, % at 20 µM | 0.78% of 360,000 active; in the data active means inhibition above about 26%
PP5 primary: inhibitors of human protein phosphatase 5 (PP5). 0.18% of 320,000 active. inhibition, % at 6.7 µM. purified PP5c, OMFP substrate fluorescence;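 active means inhibition above the campaign's mean inhibition across all tested compounds plus 3 SD, cut at about 9.5% in these data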;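 further: 0% = DMSO only and 100% = 100 µM cantharidin control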
Target sequence (P53041 whole entry, looked up): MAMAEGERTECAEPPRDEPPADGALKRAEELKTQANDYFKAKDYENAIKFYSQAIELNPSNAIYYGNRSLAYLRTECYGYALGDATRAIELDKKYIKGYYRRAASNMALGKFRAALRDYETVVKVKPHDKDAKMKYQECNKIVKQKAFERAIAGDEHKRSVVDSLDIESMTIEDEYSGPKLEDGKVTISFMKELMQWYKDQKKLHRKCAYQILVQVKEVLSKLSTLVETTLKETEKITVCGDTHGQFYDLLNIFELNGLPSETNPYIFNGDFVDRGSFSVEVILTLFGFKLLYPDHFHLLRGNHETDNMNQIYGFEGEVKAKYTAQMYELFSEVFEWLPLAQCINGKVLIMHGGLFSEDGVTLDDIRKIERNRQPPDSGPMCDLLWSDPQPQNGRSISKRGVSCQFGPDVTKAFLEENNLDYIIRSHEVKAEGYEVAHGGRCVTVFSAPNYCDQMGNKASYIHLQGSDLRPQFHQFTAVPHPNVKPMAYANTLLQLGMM
Rpn11 inh: Rpn11 (human) deubiquitinase inhibition; O00487; human 26S proteasome, Ub4-pepOG fluorescence polarization; 20S core pre-blocked with epoxomicin; inhibition, % at 20 µM; 0.59% of 360,000 active;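 active means inhibition at 20 µM, scaled to each plate's controls, above about 33%, limit read from the data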
PREPL inh: inhibitors of human prolyl oligopeptidase-like enzyme PREPL; 0.68% of 320,000 active; inhibition, % at 5.96 µM; AID 2751; recombinant PREPL, fluorescence polarization activity-based probe; Q4J6C6; in the data active means inhibition above about 43%;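 further: 0% = enzyme with DMSO and 100% = wells lacking enzyme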
Rpn11 confirm: Rpn11 inhibition confirmation, single concentration; shares compounds with Rpn11 inh; purified human 26S proteasome, Ub4-pepOG fluorescence polarization; proteasome pretreated with epoxomicin; inhibition, % at 20 µM; 29% of 1,900 active; AID 602318
MMP-2 inh: blocks human MMP-2, flagging nonselective RPN11 hits; shares compounds with Rpn11 inh; recombinant MMP-2, FRET peptide cleavage fluorescence; inhibition, % at 20 µM; 4% of 1,900 active;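 further: human MMP-2 activated beforehand with APMA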
Thrombin FP: blocks bovine thrombin, flagging nonselective RPN11 hits; bovine thrombin cleavage of Ub4-pepOG, fluorescence polarization; 13% of 1,900 active; shares compounds with Rpn11 inh; inhibition, % at 20 µM;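 active means mean inhibition at least 40% at 20 µM, or signal 3 deviations below plate average, so some actives read negative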;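 further: plate controls were thrombin with DMSO for no effect and buffer wells lacking thrombin for full effect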
Numbers without * were called inactive; x = no result given; + = active, no number. Shown are actives, neighbours in structure and some others; about 2.4% of the full set was active somewhere. Unless noted, no stated cut-off is given here; in the data, active means inhibition above about 40%; inactive means the rest.

SMILES	PP1 inh	NadD inh	PP5 primary	Rpn11 inh	PREPL inh	Rpn11 confirm	MMP-2 inh	Thrombin FP
Cc1cccn2c(=O)c3cc(S(=O)(=O)c4ccccc4)c(=N)n(CC4CCCO4)c3nc12 (stereo not drawn)	2	x	4	x	1	x	x	x
Cn1c(O)c(C2=c3ccccc3=NC2=O)[nH]c1=S	6	2	4	4	4	x	x	x
COc1ccc(N(CC(=O)NCc2ccc(C)cc2)S(=O)(=O)c2c(C)noc2C)cc1	0	-10	3	0	-17	x	x	x
COc1ccc(NC(=O)c2cccc3c(-c4cccnc4)coc23)cc1	x	1	x	63*	x	42*	-126	4
COc1ccccc1N1CCN(Cc2cc(Br)c(O)c3ncccc23)CC1	9	8	7	45*	5	31	34	-21
CC(C)NC(=S)N/N=C/c1sc(N2CCCCC2)nc1-c1cccs1	4	13	3	53*	7	46*	34	8
CC(=O)Nc1ccc(NC(=O)c2cccc(-c3cc4ccccc4oc3=O)c2)cc1	0	3	1	6	6	x	x	x
CCN(CC)C(=O)CSc1ncnc2sccc12	0	2	3	-1	-1	x	x	x
CC(=O)Nc1ccc(-c2ccnc3c2CC(C(=O)NCc2ccco2)O3)cc1 (stereo not drawn)	x	-4	x	-3	x	x	x	x
Cc1ccc(NS(=O)(=O)c2cc(Br)cnc2N)c(Cl)c1	-4	2	-2	-9	16	x	x	x
CCOc1ccc(/C=C2/SC(=S)N(C(C(=O)O)c3ccccc3)C2=O)cc1OCC (stereo not drawn)	x	19	x	34	x	x	x	x
CN(CC(=O)O/N=C(\N)c1ccc([N+](=O)[O-])cc1)S(=O)(=O)c1ccc2ccccc2c1	-2	-7	1	-8	-34	x	x	x
CN1CCN(/N=C/c2ccc(-c3ccc([N+](=O)[O-])cc3Cl)o2)CC1	-1	-13	-2	60*	38	14	-30	9
N=C1/C(=C/c2ccc(-c3cccc(C(=O)O)c3)o2)C(=O)N=C2SC(CC(=O)N3CCOCC3)=NN12	-3	6	0	3	-2	x	x	x
CCOc1cc(C(c2c(C)[nH][nH]c2=O)c2c(C)[nH][nH]c2=O)ccc1OS(=O)(=O)c1ccc(C)cc1	4	11	5	103*	-2	20	16	-13
Cc1[nH]c(C)c(C(=O)/C=C/c2ccc([N+](=O)[O-])cc2)c1C	1	4	2	3	13	x	x	x
Cc1cc(OCCCCOc2ccc(S(N)(=O)=O)c(C)c2)ccc1S(N)(=O)=O	2	-11	2	11	10	x	x	x
Cc1ccc(Nc2nc(-c3ccc(C)cc3)c(CC(=O)O)s2)cc1	-3	13	6	76*	39	33	10	20
O=C(NCCCN1CCCCCC1)c1ccc2c(Cl)c3c(nc2c1)CCCC3	-4	18	2	75*	16	-15	21	-25
CN1/C(=C/C(=S)NC(=O)C2CCC2)C(C)(C)c2ccccc21	3	4	2	54*	-1	-12	21	-6
Cc1ccc(C2CC(=O)C=C(Nc3ccc(Cl)cc3)C2)cc1 (stereo not drawn)	3	0	2	85*	-22	-6	-65	-15
O=C(CCCSc1nc(-c2ccco2)cc(C(F)(F)F)n1)NCc1cccs1	5	-3	4	33*	-12	11	-6	6
CCCCOC(=O)c1ccc(NC(=O)C(CCS(C)(=O)=O)NC(C)=O)cc1 (stereo not drawn)	4	6	2	36*	-12	-15	-38	-8
Cc1ccc(CN(C(=O)c2csnn2)C(C(=O)NC2CCCC2)c2ccccn2)cc1 (stereo not drawn)	0	2	0	48*	11	-23	-39	-20
COc1ccc(NS(=O)(=O)c2ccc(C)c(NC(=O)CN3C(=O)NC4(CCCC4)C3=O)c2)cc1	15	-5	1	83*	7	76*	-132	4
SMILES	PP1 inh	NadD inh	PP5 primary	Rpn11 inh	PREPL inh	Rpn11 confirm	MMP-2 inh	Thrombin FP
Cc1c(C)c2ccc(OCC(=O)NCCCN3CCCC3=O)cc2oc1=O	0	-2	1	3	-1	x	x	x
Cc1cc(/C=C2\Cc3ccccc3C2=O)c(C)n1-c1ccccc1	11	17	1	56*	29	124*	1	105*
FC(F)(F)c1ccc(C2[C@H]3CN(Cc4ccc(-c5ccccc5)cc4)[C@H](c4ccccc4)C34CC2(c2cccnc2)C4)cc1 (stereo partly drawn)	3	x	1	x	-5	x	x	x
CSc1ccc(/C=N/NC(=O)c2cc(O)cc(O)c2)cc1	1	0	1	-8	12	x	x	x
COC(=O)C1=CCCCC(O)=C1C(=O)OC	x	1	x	-10	x	x	x	x
CC[n+]1c(/C=C2\Sc3ccccc3N2C)ccc2cccc(C)c21	x	13	x	102*	x	96*	-51	157*
O=C(Nc1ccc(Cl)cc1)/C(=C/c1cccc(O)c1)c1nc2ccccc2s1	-1	17	3	46*	-5	17	-8	9
Cc1ccc(-n2nnc3c(=O)n(CC(=O)NCc4ccccc4)cnc32)cc1	6	2	2	43*	20	49*	26	-19
O=C1N/C(=N/Nc2ccccc2)S/C1=C\c1ccccc1	2	13	0	66*	2	28	37	15
COc1ccc(NC(=O)CC(=O)Nc2ccc(OC)cc2OC)c(OC)c1	-4	0	1	129*	-2	1	-15	-17
Cc1cccc(C(=O)N(CC(=O)Nc2sc(C)c(C)c2C(N)=O)C2CCCC2)c1	1	-4	4	7	9	x	x	x
COc1ccc(N2C(=O)CCC(C(=O)NCc3ccccn3)C2c2ccc(OC)c(OC)c2)cc1 (stereo not drawn)	-5	-4	-3	-2	2	x	x	x
CCOc1cc(/C=C2\SC(=S)N(C(C(=O)O)c3ccccc3)C2=O)ccc1O (stereo not drawn)	6	7	1	112*	-136	63*	13	72*
O=C(NCc1n[nH]c(=S)n1-c1ccccc1)c1ccc(S(=O)(=O)N2CCOCC2)cc1	-2	-4	3	-2	9	x	x	x
O=C(N/N=C/c1ccc(Br)cc1)c1ccc(NC(=O)c2ccccc2)cc1	x	15	x	140*	x	-1	-24	-10
CCOC(=O)N1CCN(C(=O)c2nc3ccccc3s2)CC1	4	2	0	111*	-13	-10	-12	-6
O=C(O)CCc1ccc(-c2ccccc2)n1CC1CCCO1 (stereo not drawn)	-4	3	2	55*	-7	12	-26	6
O=C(Nc1nc2ccccc2s1)C1CCCN1S(=O)(=O)c1ccc(Cl)cc1 (stereo not drawn)	2	0	3	-20	-16	x	x	x
CCN1CCc2c(sc(NC(=O)c3cc4ccccc4cc3OC)c2C(N)=O)C1	5	17	4	72*	15	75*	-38	39
